Pf Dd2 growth – Plasmodium falciparum Dd2 growth inhibition; AID 1347417; P. falciparum Dd2 growth, SYBR Green, 72 h; Potency, µM (highest dose often 28.9 µM), for inactives: top-dose activity, negative = inhibition, most hits filed as inhibitors; hit rate 4.3% among 120,000; active = well fitted inhibition curve with a large enough effect;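 also: plate controls were DMSO vehicle for no effect and reference drug for full effect; nearly all actives have a fitted effect of over 65% in size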
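Readout: SYBR Green fluorescence, 485 nm excitation, 535 nm emission, after ~16 h lysis at 37C. Before that, Dd2-infected red cells (2.5% hematocrit) grew 72 h with compound, 29 uM top final concentration.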
Active calls of the source: *; i = inactive; [ ] = dose if it differs, or a comment. Many of the other results were omitted from the sample, so hits are more common in it than they were. Potency is read from the fitted curve at half-maximal effect.

SMILES | Pf Dd2 growth
COc1ccccc1CC(=O)N1CC[C@@H]2NC(=O)[C@H]3C[C@H](NC(=O)C4CCCC4)CN3C(=O)[C@H]21 | -7.1%
Cc1ccc(NC(=O)/C=C/c2ccccc2Cl)cc1Cl | 2.82µM*
Cc1ccc(N2Cc3c(NCCO)ncnc3N(C)CC2=O)cc1 | -0.4%[44.1 µM]
Cc1nc(-c2ccco2)cc([C@H]2CN3CC[C@H]2C[C@@H]3CNC(=O)C2CC2)n1 | i
COc1ccc(Cl)cc1NC(=O)c1sc2nc3c(cc2c1N)N1CCC3CC1 | 10.6%
FC(F)(F)c1cccc2c(N3CCC4(CCCN4Cc4ncc[nH]4)CC3)ccnc12 | 10µM*
Cn1c(=O)c2ccnn2c2ccc(C(=O)NCC3CCN(Cc4ccccc4F)CC3)cc21 | -18.6%
Cn1cccc1CN1CCC2CC(=O)NCCC2C1 (centres undefined) | 5.4%[44.1 µM]
COCc1nnc(NC(=O)Cn2nc3c(cc2=O)CCCCC3)s1 | -17.3%
Cc1ccc(CC(=O)N2CCc3cn(C)c4cccc(c34)C2)cc1 | -19.0%
C#CCN(C)C[C@H]1CN2CC[C@H]1C[C@@H]2CNS(=O)(=O)c1ccc(Cl)cc1 | i
COc1ccc(OC)c(C(=O)CN2C(=O)N(c3cc(C)cc(C)c3)S(=O)(=O)c3ccccc32)c1 | 10µM*
NC(=O)[C@@H]1CN(C(=O)c2ccoc2)C[C@H]1COc1ccccc1 | 9.7%
O=Cc1cccc(-c2cccc(C(F)(F)F)c2)c1 | i
Cc1ncc(C(=O)N2CCCC(c3cccc(C(=O)O)c3)C2)c(=O)[nH]1 (centres undefined) | -8.1%
O=C(O)[C@]12CCCN[C@@H]1CCN(Cc1ccc(-c3ccccn3)cc1)C2 | -0.9%
COc1ccccc1[C@@H]1CN(C(=O)CN2CCOCC2)C[C@H]1C(=O)O | 3.5%
NC(=O)c1cnc2n1CCN(C(=O)CCNC(=O)c1ccc(F)cc1)C2 | 10.1%
CC(C)C[C@@H]1N[C@H](C(=O)N2CCN(C)CC2)Cc2cn(Cc3ccccn3)c3cccc1c23 | i
Cc1cc(C)cc(OCC(=O)Nc2ccc(-c3nc4ncccc4o3)cc2C)c1 | -23.4%
Cc1cc(C(=O)N[C@H]2CCOC[C@H]2C2CCOCC2)ccc1N1CCOCC1 | -1.4%
COc1ccc(NC(=O)Cn2nc3n(c2=O)CCCCC3)cc1OC | i
CCc1ccc(-c2nc3cc(NC(=O)c4ccc(C)c(C)c4)ccc3o2)cc1 | -12.2%
CC[S+](=O)([O-])NC1CCN(C(=O)N2CC3CC(C2)[C@H]2CCCC(=O)N2C3)CC1 (some centres undefined) | 8.3%
CC(=O)c1cccc(NC(=O)OC[C@H]2C[C@@H]3CCN2C[C@@H]3c2cc(C3CCCC3)nc(-c3ccncc3)n2)c1 | -48.0%
SMILES | Pf Dd2 growth
CCNC(=O)CCc1c(C)nn(-c2ccc(F)cc2)c1Oc1ccccc1C | i
CC1(C)C[C@H](NC(=O)c2cccnc2)[C@@]2(CCC(=O)NCCN3CCOCC3)CC[C@](C)(O)C[C@@H]12 | -34.5%
CCc1ccc(NC(=O)Cn2c(=O)c(-c3noc(CC)n3)c3n(c2=O)CCCCC3)cc1 | 6.3%
O=C1CC(c2ccccc2)N(C(=O)C2CC2)CCCN(C(=O)c2n[nH]c3ccccc23)CCN1 (centres undefined) | -4.4%
COCCn1c(CO)nnc1C1CC(NC(=O)C2(C)CCCC2)C1 (centres undefined) | 8.5%
Cc1nc(-c2ccc(F)cc2)cc([C@H]2CN3CC[C@H]2C[C@@H]3CNC(=O)Nc2cccc(C#N)c2)n1 | -12.8%
Cc1ccc(C2=Nc3ccccc3N(CC(=O)NCc3ccccc3Cl)C(=O)C2)cc1C | 11.2µM*
CC(C(=O)O)N1CC2(CCC1=O)CCN(C(=O)N1CCCC1)CC2 (centres undefined) | 3.4%
O=C(Cn1ccn2nc(-c3ccccc3)c(CO)c2c1=O)N1CCC(Cc2ccccc2)CC1 | -16.6%
COCCc1noc(-c2ccccc2OC2CN(S(=O)(=O)C(C)C)C2)n1 | 8.91µM*
CN(C)C(=O)N1CCn2nc(CNC(=O)c3cccc(-n4cnnc4)c3)cc2C1 | 1.7%
COc1ccc(NC(=O)Cn2c(N3CCC(C)CC3)nc(C)cc2=O)cc1 | -20.7%
Cc1nc(-c2cccs2)cc([C@H]2CN3CC[C@H]2C[C@@H]3COC(=O)Nc2ccc(C(C)C)cc2)n1 | 7.08µM*
Cc1ccc(C(N)=O)cc1-c1cc(NCc2cccnc2)nc2[nH]ccc12 | -14.8%
CCc1cccc(NC(=O)CCS(=O)(=O)c2cc(Br)cc3c2N(C(C)=O)CC3)c1 | -9.9%
CC1(c2ccccc2)N(Cc2cccnc2)C(=O)OC12CCN(C(=O)Cc1ccc3c(c1)OCO3)CC2 (centres undefined) | i
CN(Cc1nc(-c2ccncc2)no1)C1CCC2(CCNCC2)CC1 | 3.6%
COc1ccc2c(c1)C1(CCN(C(=O)COc3ccc(Cl)cc3)C1)C(=O)N2C (centres undefined) | 7.08µM*
C[C@]1(CO)C2CC[C@@H](O)[C@@H](CC(=O)NCc3cccs3)[C@]2(C)CC[C@H]1OC(=O)NC1CCCCC1 (some centres undefined) | 11.2µM*
Cc1ccc(C)c(N2CCN(CCCNc3ncnc4onc(-c5ccc(Cl)cc5)c34)CC2)c1 | -9.0%
COC[C@@H]1CN(C(=O)CCc2ccccc2OC)C[C@H]1c1nc(C)no1 | 25.2%
CCOc1ccc(NS(=O)(=O)c2cc(Br)cc3c2N(C(=O)C2CC2)CC3)cc1 | 34.8%
CC(C)C[C@@H]1N[C@H](C(=O)N2CCOCC2)Cc2cn(Cc3ccncc3)c3cccc1c23 | 10µM*
CCn1c(C(=O)OC)c(NC(=O)C2CCOC2)c2cc(NC(C)Cc3ccccc3OC)cnc21 (centres undefined) | i
COc1ccc(Nc2cc3c(cn2)CN(Cc2ccncc2)CCN3)cn1 | -5.7%[44.1 µM]
SMILES | Pf Dd2 growth
Cc1ccccc1OC1(C(=O)O)CCN(c2ncccc2C(N)=O)CC1 | -2.7%
COc1ccc(C(=O)N2CCC[C@H]2c2nc(-c3ccc(F)cc3)no2)c(OC)c1 | i
CCOC(=O)c1ccccc1NC(=O)N(C(C)C)C1CCN(C(C)=O)CC1 | -8.2%
COc1ccc([C@@H]2CN(C(=O)Nc3ccc(C)cc3)[C@@H]3C4CCN(CC4)[C@@H]32)cc1 | -9.6%
Cn1ccc(C(=O)N2CCC(c3nnc4n3C(C(=O)N3CCOCC3)CC4)CC2)n1 (centres undefined) | 16.4%
COCc1cc(=O)n(CC(=O)Nc2ccccc2OC)c(N2CCOCC2)n1 | -9.3%
COc1ccc(-c2ccc3ncc(Nc4ccc5c(c4)OCCO5)n3n2)cc1OC | i
CC(C)N1C(=O)CO[C@H](c2ccc(NC(=O)c3ccc(C#N)cc3)cc2)[C@H]1CO | -9.4%[44.1 µM]
CN1[C@@H](CCC(=O)NCc2cccs2)CNC(=O)[C@@H]2[C@H]1CCN2Cc1csnn1 | 35.3%[44.1 µM]
CCOc1ccc(Nc2oc(/C=C/c3ccc(OC)c(OC)c3)nc2C#N)cc1 | i
CCC(C)c1ccc(OCC(=O)Nc2cccc(-c3nc4ncccc4o3)c2)cc1 (centres undefined) | 2.51µM*
O=C1CCN(C(=O)c2cccnc2)CCCC(C(=O)N2CCN(Cc3ccccc3F)CC2)CCN1 (centres undefined) | -5.0%
CS(=O)(=O)N1CCCN(C(=O)CN2CCCC2=O)CCNC(=O)CC1c1ccccc1 (centres undefined) | -24.7%
Cc1cc(C(=O)N2[C@@H]3CC[C@H]2CC(NC(=O)c2ccc(F)cc2)C3)n[nH]1 (some centres undefined) | -14.1%
Cc1ccc(NC(=O)N2CCC(CCNC(=O)CCCc3ccccc3)CC2)cc1F | i
COc1ccc(CCN2CCC(CN(C)C(=O)C3CCCCO3)CC2)cc1 (centres undefined) | -10.8%
COc1ccc(NC(=O)COc2ccc(-c3nnc4n3CCCC4)cc2)cc1OC | 8.91µM*
C=C[C@H]1CN2CC[C@H]1C[C@@H]2CNC(=O)Nc1ccc(C(C)=O)cc1 | -30.5%[44.1 µM]

Assay outcomes deposited in PubChem by National Center for Advancing Translational Sciences (NCATS).
